Compounds with a hit are over-represented: about 3.5% of the library has one in this group of screens.
GPR151 ag = activates the human receptor GPR151; Q8TDV0; PathHunter beta-arrestin GPR151 cells, luminescence; activation, % at 11.2 µM; 1% of 650,000 active; AID 1508602; in the data active = activation above about 4.9%;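 also: 0% = median of compound wells and 100% = cells with positive control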
MITF primary = blocks human microphthalmia-associated transcription factor | O75030 | AID 1259374 | inhibition, % at 2.6 µM | AlphaScreen MITF homodimerization, bead proximity signal | 0.91% of 650,000 active; in the data active = inhibition above about 50%;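 also: 0% = vehicle wells with protein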
TEAD-YAP inh = TEAD-YAP interaction inhibition; 1.4% of 640,000 active; HEK-TIYL cells, TEAD-Gal4/YAP UAS-luciferase luminescence; inhibition, % at 9.12 µM; in the data active = inhibition above about 32%;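 also: 0% = median of test compound wells and 100% = reference inhibitor wells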
FBW7 act = human FBW7 E3 ligase activation, primary screen | AlphaScreen FBW7–phospho-cyclin E peptide binding, activator screen | 0.13% of 650,000 active | AID 1259310 | normalized activity (activation), % at 26.1 µM; in the data active = normalized activity above about 1.9%;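 also: purified mutant Fbw7 with reduced substrate affinity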
Target sequence (Q969H0 whole entry, looked up): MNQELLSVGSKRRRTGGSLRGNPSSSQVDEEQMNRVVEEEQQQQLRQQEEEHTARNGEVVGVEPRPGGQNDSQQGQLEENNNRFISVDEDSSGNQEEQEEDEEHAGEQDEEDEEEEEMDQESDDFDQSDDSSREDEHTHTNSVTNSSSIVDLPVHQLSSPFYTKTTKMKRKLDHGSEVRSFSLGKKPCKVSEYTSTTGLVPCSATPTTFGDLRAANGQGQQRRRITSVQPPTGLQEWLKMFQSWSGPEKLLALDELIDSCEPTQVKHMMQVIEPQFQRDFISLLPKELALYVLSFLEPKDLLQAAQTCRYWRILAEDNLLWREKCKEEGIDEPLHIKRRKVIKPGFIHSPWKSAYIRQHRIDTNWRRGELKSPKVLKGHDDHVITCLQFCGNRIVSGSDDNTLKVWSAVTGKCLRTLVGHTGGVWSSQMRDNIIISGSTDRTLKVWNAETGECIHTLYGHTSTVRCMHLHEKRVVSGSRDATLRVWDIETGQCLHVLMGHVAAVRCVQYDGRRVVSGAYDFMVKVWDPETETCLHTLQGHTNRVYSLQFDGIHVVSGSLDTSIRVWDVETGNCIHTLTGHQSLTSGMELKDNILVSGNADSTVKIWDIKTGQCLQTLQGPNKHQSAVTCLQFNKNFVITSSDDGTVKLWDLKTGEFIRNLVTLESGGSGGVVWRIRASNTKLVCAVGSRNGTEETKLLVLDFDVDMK
The depositor's hits bear a star.

SMILES	GPR151 ag	MITF primary	TEAD-YAP inh	FBW7 act
COc1ccc2ccccc2c1/C=C/[N+](=O)[O-]	-0.3	21.6	49.3*	0.1
Cc1ccc2nc3c(cc(C(N)=O)c(=N)n3CCc3ccccc3)c(=O)n2c1	-1.3	5.1	39.5*	-0.1
CCN1/C(=C/c2ccc3ccccc3[n+]2CC)Sc2cc(OC)c(OC)cc21	-0.5	42.0	91.3*	-0.5
COc1ccc(COn2ccc3ccc(S(C)(=O)=O)cc32)cc1	-0.5	-2.9	42.3*	-0.1
CN(C(=O)c1coc(=O)c2ccccc12)c1ccccc1F	0.0	-2.3	10.1	0.0
Cc1nn(-c2ccccc2)c(Cl)c1C(=O)Nc1ccc(C(=O)NCc2cccnc2)cc1	-0.5	24.6	38.7*	0.3
Cc1ccc(N(C(C)C(=O)Nc2cccc(C)c2C)S(C)(=O)=O)cc1 (configuration not stated)	1.0	-24.0	0.6	0.5
CCOc1ccc(C2=C/C(=C\c3cccs3)C(=O)O2)cc1	0.3	-0.6	-18.3	-0.1
COc1ccc(-n2nnnc2-c2cccc(OC)c2)cc1	2.6	10.4	58.2*	0.1
Cc1nc(SCc2nnc(-c3ccccc3)o2)c(C#N)c(C)c1C	0.1	-3.2	92.1*	-0.4
CCNc1nc(NCC)nc(-n2nc(C)cc2C)n1	2.7	-2.2	53.0*	0.0
COC(=O)C1=C(C)N(c2ccc(Cl)c(Cl)c2)C(=O)C1	0.5	-14.2	35.5*	-0.2
CC(C)C(=O)NNC(=O)c1ccc(C(C)(C)C)cc1	-0.5	7.3	-31.7	0.2
C[C@@H](O)[C@@H]1NC(=O)[C@H]2CN(C(=O)OCc3ccccc3)CCN2C1=O	0.4	15.2	6.6	-0.1
CCCn1cnc2sc(C(=O)Oc3ccccc3)c(C)c2c1=O	-0.6	3.8	-2.2	0.2
CCN(CC)c1ccc(NC(=O)c2ccc3c4c(cccc24)CC3)cc1	0.5	10.1	50.8*	-0.3
Cc1ccc(NC(=O)Cc2nn(C)c(=O)c3ccccc23)cc1	3.4	-10.9	42.4*	-0.1
CN(C)CCCN(CCCN(C)C)Cc1ccc(Cl)cc1	0.2	37.3	-7.8	-0.1
Cc1ccnc(NC(=S)NC(=O)c2ccc(Cl)cc2)c1	-1.3	5.5	-56.2	0.1
O=CN1CCN(C(=O)c2ccccc2Cl)CC1	0.7	9.7	-2.8	0.1
COc1cc(C(=O)Nc2ccc(-c3nc4ccccc4[nH]3)cc2)cc(OC)c1OC	-0.2	7.9	32.0*	-0.1
O=[N+]([O-])c1ccc2ncnc(Nc3ccc(F)cc3F)c2c1	0.4	-6.8	35.2*	-0.1
O=C(Nc1ccccn1)C1(c2cccs2)CCOCC1	1.4	13.7	5.7	0.4
Cc1ccccc1OCC(=O)Nc1nccs1	-9.7	2.9	49.7*	0.0
CC(=O)N1CCN(Cc2ccc3c(c2)CN(C(=O)CCc2cc(C)cc(C)c2)CCO3)CC1	0.0	1.7	-3.0	-0.1
SMILES	GPR151 ag	MITF primary	TEAD-YAP inh	FBW7 act
COc1ccc(-c2cnn3c(N4CCCCC4CCO)ccnc23)cc1OC (configuration not stated)	-1.2	-6.9	37.6*	-0.5
c1ccc(Nc2nccn3c(-c4ccoc4)cnc23)cc1	-4.8	0.3	66.2*	0.3
CCOC(=O)C1CCN(Cc2cc(Cl)c3cccnc3c2O)CC1	-0.6	43.0	72.2*	-0.3
CCCCCc1ccc(-c2ccc(C(=O)Oc3ccc(CC)cc3)cc2)nc1	-0.5	-0.4	7.9	0.0
CC(C)(C)c1ncn(-c2ccc(Nc3nccc(-c4cncc(N5CCOCC5)c4)n3)cc2)n1	4.0	-11.9	74.2*	-0.1
O=C(Cc1ccccc1)N/N=C/c1ccc(O)cc1	-0.8	-2.0	-4.5	-0.1
COc1ccccc1C(=O)Nc1ccc2c(c1)C(=O)Nc1cc(Cl)ccc1O2	0.2	-0.9	6.8	0.0
Cc1ccc2ccc(C(Nc3ccccn3)c3cccnc3)c(O)c2n1 (configuration not stated)	-0.8	1.5	9.6	-0.1
COc1ccc(C(=O)Nc2ccc(-c3nc4ccccc4[nH]3)cc2)cc1OC	0.8	-5.5	3.4	-0.1
Cc1cccc(OCC(=O)NCc2cccnc2)c1	1.8	-3.4	3.9	0.1
O=C1CCCN1CCn1cnc2c(Nc3ccc(N4CCOCC4)cc3)nc(Nc3ccc(N4CCOCC4)cc3)nc21	2.8	20.6	-2.7	0.3
c1ccc(Nc2nc(NC3CC3)c3ncn(-c4ccccc4)c3n2)cc1	-0.4	0.1	47.2*	-0.2
O=C(O)Cc1ccc(NCc2ccc(Cl)cc2Cl)cc1	-1.2	-10.2	-21.7	-0.2
Nc1cccc(-c2cnc3c(Nc4ccc(Cl)cc4)nccn23)c1	-1.1	7.1	64.6*	0.2
COc1cc(C(=O)NCc2ccc(C(=O)NCCc3ccccc3)cc2)cc(OC)c1OC	-0.7	10.8	-5.2	0.1
CCCOc1ccc(S(=O)(=O)Nc2ccc3c(c2)N(C(=O)CC)CCC3)cc1	2.6	-3.1	58.0*	-0.2
COCCCNC(=O)/C(C#N)=C/c1c(Oc2cc(C)cc(C)c2)nc2c(C)cccn2c1=O	-1.4	14.2	33.0*	0.0
Cc1cc(=O)oc2c1ccc1oc(C(=O)c3ccccc3)c(-c3ccccc3)c12	0.2	6.5	72.0*	-0.1
COC(=O)c1nnn(-c2nc(C)cc(C)n2)c1C(=O)OC	0.3	-10.6	5.4	0.1
CC1Cc2cc(S(=O)(=O)CCC(=O)Nc3cccc(F)c3)ccc2N1C(=O)C1CC1 (configuration not stated)	0.6	-0.7	7.7	0.0
C=CCSc1nnc2c(n1)OC(c1ccc(OCC)cc1)N(C(C)=O)c1ccccc1-2 (configuration not stated)	0.5	13.8	-0.2	0.0
Cc1ccc(S(=O)(=O)N2CCCCC2CCNC(=O)C(=O)NCc2ccco2)cc1 (configuration not stated)	-1.2	-3.6	41.5*	0.4
CCOc1cc(C(=O)NCc2nnc(SCC(=O)N3CCc4ccccc43)n2-c2ccccc2OC)cc(OCC)c1OCC	-1.4	5.2	20.0	0.4
O=S(=O)(c1ccc2ccccc2c1)N1CCCc2ccccc21	0.3	-6.6	55.1*	0.0
CCOc1cc(-c2nc3cnccn3c2NCCOC)ccc1O	-0.2	23.5	-0.6	6.3*
CC1=NN(c2ccccc2)C(=O)/C1=C/c1ccc(Cl)cc1	1.8	4.3	-1.5	-0.1

Bioassay records (PubChem)
